# In the library only some 2.4% were active in any assay of this set; here they are far more common.
# D2 antag – antagonizes the human D2 dopamine receptor; P14416; HEK293 TREx D2 cells, calcium flux, dopamine EC80; inhibition, % at 10 µM; hit rate 2% among 340,000; in the data active = inhibition above about 30%; inactive = below that, where a call was filed
# Target sequence (P14416 whole entry, looked up): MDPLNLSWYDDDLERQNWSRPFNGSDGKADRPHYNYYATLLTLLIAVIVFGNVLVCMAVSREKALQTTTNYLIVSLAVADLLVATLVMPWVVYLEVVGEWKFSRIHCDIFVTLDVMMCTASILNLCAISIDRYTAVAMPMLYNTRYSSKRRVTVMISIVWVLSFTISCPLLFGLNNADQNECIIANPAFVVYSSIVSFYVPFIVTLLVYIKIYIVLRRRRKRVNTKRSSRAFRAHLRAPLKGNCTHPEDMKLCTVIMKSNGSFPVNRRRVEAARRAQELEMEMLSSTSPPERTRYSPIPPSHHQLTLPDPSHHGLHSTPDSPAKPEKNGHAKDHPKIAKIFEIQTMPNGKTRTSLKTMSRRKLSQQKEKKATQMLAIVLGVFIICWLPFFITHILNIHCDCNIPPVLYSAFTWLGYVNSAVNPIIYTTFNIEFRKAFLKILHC
#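 Calcium mobilization kinetics were recorded at 1 s intervals in tetracycline-induced HEK293 T-REx D2 cells, first for 180 s after compound addition and then 180 s after EC80 dopamine.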
# D2 PAM-1 – potentiates the human D2 dopamine receptor allosterically; P14416; DiscoveRx D2 beta-arrestin cells, luminescence, 90 min; 100% = 57 uM dopamine signal; potentiation, % (no concentration beside the values); hit rate 0.23% among 360,000; in the data active = potentiation above about 50%
#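 PathHunter D2 cells, attached overnight at 37 deg C, received compound in DMSO plus dopamine at EC20 (50 nM final) for 90 min at 37 deg C. Beta-arrestin recruitment was read as luminescence after 1 h with detection reagent at ambient temperature.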
# D2 ag-1 – human D2 receptor agonism in beta-arrestin assay; P14416; DiscoveRx PathHunter D2 beta-arrestin, luminescence, 90 min; 100% = 57 uM dopamine signal; activation, % (no concentration beside the values); hit rate 0.084% among 360,000; in the data active = activation above about 40%
#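 DiscoveRx PathHunter D2 beta-arrestin cells (2,100/well) attached overnight, then compound-stimulated 90 min at 37 C in HBSS/10 mM HEPES/0.1% Tween-20 buffer; beta-galactosidase complementation read by luminescence after 1 h at ambient temperature. Dopamine 57 uM final (EC100) as control.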
# D2 PAM-2 – positive allosteric modulators of human D2 dopamine receptor; HEK293 T-REx D2, calcium flux, EC20 dopamine potentiation; potentiation, % at 10 µM; hit rate 0.34% among 340,000; AID 485347;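 active = potentiation over 3 SD above the plate norm, cut at about 30% in these data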
#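 Primary screen. Calcium kinetics in induced HEK293 T-REx D2 cells: compound pre-addition 180 s, EC20 dopamine, 180 s more.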
# D2 ag-2 – D2 dopamine receptor (human) agonism. P14416. hit rate 0.53% among 340,000. HEK293 T-REx D2 cells, calcium flux agonist mode. activation, % at 2 µM;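 active = activation over 3 SD above normal in the single-dose calcium agonist read, cut at about 30% in these data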
#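 Tetracycline-induced HEK293 T-REx cells with force-coupled D2 receptor, plated overnight at 30 C, loaded with no-wash calcium dye. After a 10 s baseline, compound was pin-added and calcium flux read kinetically for 180 s; calcium rises flagged agonists.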
# Numbers stand for hits; n = inactive; u = inconclusive; x = no result shown; ! = not active in a repeat.
SMILES,D2 antag,D2 PAM-1,D2 ag-1,D2 PAM-2,D2 ag-2
CC(=O)c1cccc(NC(=S)N2CCN(c3ccccn3)CC2)c1,n,n,n,n,39.9
N#Cc1ccccc1NC(=O)C(=O)NCC(c1ccc2c(c1)OCO2)N1CCN(c2ccccc2)CC1 (stereo not given),x,x,x,n,x
Cc1cccc(CN(C(=S)Nc2c(C)cccc2C)c2cccnc2)c1,n,n,n,n,n
Cc1c(Cl)c([N+](=O)[O-])nn1CC(=O)NC1CCCCC1,n,n,n,n,n
CCCCN1CCc2c1nc1ccc(Br)cc1c2N,67.9,n,n,n,n
COc1ccc(C2=NN(C(=O)CSc3ncccn3)C(c3ccc(OC)cc3)C2)cc1 (stereo not given),n,n,n,n,n
CN(CC1CCN(CCc2cccc(C(F)(F)F)c2)CC1)C(=O)c1ccc(F)cc1F,65,n,n,n,n
Cc1ccc(OCCN2CCOCC2)cc1C,n,n,n,n,n
O=C(CN1C(=O)COc2ccccc21)NCCCN1CCN(Cc2ccccc2)CC1,n,n,n,n,n
CC(=O)Nc1nonc1-c1nnc(SCC(=O)Nc2ccc(C)c(Cl)c2)n1C,x,x,x,n,n
Cc1ccc(C2(C)NC(=O)N(CCOc3ccccc3)C2=O)cc1 (stereo not given),n,n,n,n,n
C=CCC1c2cccc(C(=O)O)c2C(=O)N1c1cccc(C)c1 (stereo not given),32,n,n,n,n
O=C(Nc1ccc(Br)cc1)c1ccc2ncsc2c1,36,n,n,n,n
Cc1cc(/C(N)=N/OC(=O)c2cccc(Cl)c2)no1,50,n,n,n,n
O=C(Nc1ccccc1)c1nc[nH]c1C(=O)NCCNC(=O)c1[nH]cnc1C(=O)Nc1ccccc1,x,61.0,u,x,x
Cc1cc(C)n2nc(CCc3nc4nc(C)cc(C)n4n3)nc2n1,n,x,x,n,n
CC(=O)Nc1ccc(-c2csc(NC(=O)CC(NC(C)=O)c3ccccc3)n2)cc1 (stereo not given),n,n,n,36.1,n
CCOc1ccc(C(=O)CCC(=O)NNC(=O)CCN2CCN(c3ccccc3)CC2)cc1,x,n,n,x,x
CN(CC(O)CN1CCOCC1)S(=O)(=O)O (stereo not given),34!,n,n,n,n
O=C(CSc1nc2ccccc2[nH]1)Nc1c(F)c(F)c(F)c(F)c1F,n,n,n,43,n
O=C(CS(=O)c1ccc(C(F)(F)F)cc1[N+](=O)[O-])Oc1ccccc1 (stereo not given),n,n,n,33,n
COc1ccc(O)c(CN2CCCC(N3CCN(c4ccccc4OC)CC3)C2)c1 (stereo not given),n,n,n,n,n
O=C(Cc1cccc2ccccc12)NN=Cc1ccc2c(c1)CCC2,x,n,n,x,x
OCC1(CCc2ccccc2)CCCN(C/C=C/c2ccccc2)C1 (stereo not given),45,n,n,n,n
CCc1ccc(-c2nc(SCC(=O)NCC3CCCO3)c(-c3ccc(C)cc3)[nH]2)cc1 (stereo not given),x,x,x,n,n
SMILES,D2 antag,D2 PAM-1,D2 ag-1,D2 PAM-2,D2 ag-2
Oc1c(C(c2cccc(Br)c2)N2CCCC2)sc2nc(-c3ccco3)nn12 (stereo not given),x,x,x,n,n
CC1Cc2cc(S(=O)(=O)CCC(=O)Nc3ccc(Cl)cc3F)ccc2N1C(=O)C1CC1 (stereo not given),x,x,x,n,n
COc1cccc(C(=O)N(c2ccc(OC)cc2OC)C2C=CS(=O)(=O)C2)c1 (stereo not given),30,n,n,n,n
Cc1ccccc1-c1nc(C#N)c(N2CCC(C)CC2)o1,31,n,n,n,n
CCCCc1c(O)nc(SCC(=O)N2CCOCC2)n(-c2ccc(C)cc2)c1=O,x,n,n,x,x
CCOc1ccc(S(=O)(=O)N2CCCCC2)cc1NC(=O)Cc1ccsc1,34,n,n,n,n
COc1cc(O)c(C(CC(=O)N2CCCC(C)C2)c2ccc(N(C)C)cc2)c(OC)c1 (stereo not given),31.3,n,n,n,n
O=c1cc(-c2ccccc2)oc2cc(OCc3ccccc3)cc(O)c12,51,n,n,n,n
O=C(Nc1cccc(S(=O)(=O)N2CCCCC2)c1)c1ccc(OCC2CCCO2)cc1 (stereo not given),n,n,n,n,n
CN(C)S(=O)(=O)c1cccc(NC(=O)COC(=O)c2ccc([N+](=O)[O-])o2)c1,n,78,n,n,n

# Bioassay records deposited in PubChem BioAssay by National Center for Advancing Translational Sciences (NCATS).
